Bioassay records: PubChem BioAssay, The Scripps Research Institute Molecular Screening Center
Only some compounds are listed: those with a hit (about 2.6% of all), similar ones and a draw of the others.
Fam108B inh = Fam108B inhibition, counter-screen for RBBP9 inhibitors | 0.33% of 300,000 active | inhibition, % at 9.51 µM | recombinant Fam108B, FP-Rh probe fluorescence polarization;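 active = inhibition above the screen mean inhibition plus 3 SD, computed separately per campaign, cut at about 18% in these data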;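 also: inhibitors lower polarization as less probe binds the enzyme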
PRMT1 inh = inhibitors of human PRMT1; inhibition, % at 2.79 µM; AID 652257; recombinant PRMT1, activity-based probe fluorescence polarization; Q99873; 1.3% of 370,000 active;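 active = inhibition above about 21% made by adding two undisclosed values, limit read from the data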
PAD4 FP inh = inhibitors of human PAD4; Q9UM07; recombinant PAD4, RCA probe fluorescence polarization; inhibition, % at 6.36 µM; 0.41% of 330,000 active; AID 485272;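 active = percent inhibition above a cutoff equal to the mean of all tested compounds plus 3 SD, cut at about 15% in these data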;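 also: 0% = PAD4 with RCA probe and DMSO and 100% = probe without PAD4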
Target sequence (Q9UM07 whole entry, looked up): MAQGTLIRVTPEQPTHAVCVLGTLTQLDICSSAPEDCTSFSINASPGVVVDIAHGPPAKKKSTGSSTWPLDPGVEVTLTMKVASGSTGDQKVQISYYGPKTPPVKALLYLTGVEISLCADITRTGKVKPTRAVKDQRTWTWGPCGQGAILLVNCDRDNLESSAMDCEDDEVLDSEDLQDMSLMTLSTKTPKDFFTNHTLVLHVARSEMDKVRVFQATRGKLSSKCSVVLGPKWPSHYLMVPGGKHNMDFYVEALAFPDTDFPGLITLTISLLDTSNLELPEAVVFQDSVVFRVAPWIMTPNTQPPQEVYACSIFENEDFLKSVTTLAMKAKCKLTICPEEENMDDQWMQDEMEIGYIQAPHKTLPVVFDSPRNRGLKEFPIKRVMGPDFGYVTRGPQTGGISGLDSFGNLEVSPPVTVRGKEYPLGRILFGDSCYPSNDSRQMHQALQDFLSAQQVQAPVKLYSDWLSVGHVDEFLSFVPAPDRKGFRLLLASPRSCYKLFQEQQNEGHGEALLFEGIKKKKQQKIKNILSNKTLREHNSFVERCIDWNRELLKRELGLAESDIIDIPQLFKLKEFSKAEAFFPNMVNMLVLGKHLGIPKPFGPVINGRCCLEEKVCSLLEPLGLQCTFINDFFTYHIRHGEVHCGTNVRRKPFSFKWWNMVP
SIAE primary = blocks human sialic acid acetylesterase. Q9HAT2. SIAE FP-Rh probe binding, fluorescence polarization. inhibition, % at 9.66 µM. 0.69% of 370,000 active. AID 1053197;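 active = inhibition above a cutoff: mean of compounds within the control limits plus 3 SD of those, cut at about 17% in these data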;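 also: 0% = plate median of compound wells and 100% = probe without SIAE protein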
TCR CD3 inh = inhibitors of human TCR-CD3 interaction; TAMRA-labeled TCR probe fluorescence, biochemical; 0.37% of 360,000 active; AID 651800; inhibition, % at 9.4 µM; in the data active = inhibition above about 19%;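 also: recombinant mutant TCR 2C K166C tagged with TAMRA read by polarization; 0% = receptor in buffer alone and 100% = receptor with positive control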
PME-1 inh = PME-1 (human) inhibition | recombinant PME-1, FP-Rh probe fluorescence polarization | inhibition, % at 5.9 µM | 0.53% of 320,000 active;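 active = inhibition above the campaign mean of all compounds plus 3 SD, cut at about 26% in these data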;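 also: competitive labeling of PME-1 active site by serine hydrolase directed probe; 0% = PME-1 with DMSO and 100% = wells lacking PME-1 enzyme; inhibitors block probe labeling so polarization falls and inhibition rises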
SIAE confirm = human SIAE inhibition, confirmation. shares compounds with SIAE primary. SIAE FP-Rh activity-based probe, fluorescence polarization. inhibition, % at 9.66 µM. 13% of 2,300 active. AID 1117263;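 active = mean inhibition of the replicates above the hit cutoff set in the primary screen, cut at about 17% in these data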;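 also: 0% = SIAE with DMSO and probe and 100% = probe without SIAE; inhibitors lower polarization as more probe stays unbound to SIAE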
Active calls of the source: *; . = no result given.

SMILES	Fam108B inh	PRMT1 inh	PAD4 FP inh	SIAE primary	TCR CD3 inh	PME-1 inh	SIAE confirm
CCOc1ccc(C2C(C(=O)OC)=CN(C(C)c3ccccc3)C=C2C(=O)OC)cc1 (centres undefined)	1	-2	3	18*	7	0	1
O=S1(=O)c2ccc(N3CCSCC3)cc2Oc2ccccc2CN1Cc1cn(Cc2cccc(F)c2)nn1	.	0	.	-7	.	.	.
CCN(CC)CCCNC(=O)C1(N[C@@H](Cc2c[nH]c3ccccc23)C(=O)NCC(OC)OC)CCCCC1	.	2	.	1	.	.	.
CC(=O)Nc1ccc(S(=O)(=O)Nc2ccc(Cl)cn2)cc1	2	-1	1	88*	9	1	3
Cc1cc(N/N=C\c2ccccc2)nc(-c2ccccc2O)n1	8	-2	0	-1	-2	-7	.
COC(=O)C1CN(Cc2ccccc2)CCS(=O)(=O)N1Cc1ccccc1 (centres undefined)	.	-3	.	-2	.	.	.
C[C@H]1COc2cc(Br)ccc2S(=O)(=O)N1Cc1cn(CCC2OCCCO2)nn1	.	-1	.	5	.	.	.
Cn1nc(-c2ccccc2)c(N2CCCCC2)cc1=O	-2	-3	-2	-1	4	-2	.
Cc1cnc(C(=O)Oc2ccc(-c3ccccc3)cc2)cn1	0	2	1	17*	-2	0	-7
Oc1ccc(C(=S)N2CCCCCC2)cc1	5	1	2	23*	7	-5	0
Cc1ccc(C(=O)NCc2cccc(C(F)(F)F)c2)cc1S(=O)(=O)N1CCCCC1	.	-2	.	25*	4	.	3
CC1(C(=O)Nc2ccccc2)CCN1C(=O)CCc1ccc(Cl)cc1Cl (centres undefined)	.	-1	.	19*	-5	.	-1
CCN(CC)c1ccc(NC(=O)CSc2nc3ccccc3c(=O)n2-c2ccc(C)cc2)cc1	.	-3	.	8	.	.	.
CC(C)CN1C(=O)C[C@]2(C(=O)N(C)c3ccc(NS(=O)(=O)c4ccc(F)cc4)cc32)C1c1ccccc1 (some centres undefined)	.	-3	.	3	.	.	.
Cc1ccccc1CN1CCCCC(NC(=O)c2ccccc2)C1=O (centres undefined)	.	0	.	-1	.	.	.
Cc1nnc(SCC(=O)N(C)c2c(N)n(Cc3ccccc3)c(=O)[nH]c2=O)n1Cc1ccccc1	-3	2	-6	-6	9	-17	.
O=C(CN1CCN(C(=O)c2ccco2)CC1)N1CCc2[nH]c3ccccc3c2C1	0	.	-2	.	.	1	.
O=C(OCC#CCSc1nnc(-c2cccc3ccccc23)o1)c1ccc(OC(F)F)cc1	.	5	.	1	.	.	.
Cc1ccccc1CNC(=S)OC1CCC12CCC(c1ccccc1)CC2 (centres undefined)	.	6	.	0	.	.	.
CC1CCCN(c2nc3c(c(=O)[nH]c(=O)n3C)n2CCCc2ccccc2)C1 (centres undefined)	3	-3	-2	18*	5	24	5
COc1ccc(NC(=O)CC2SC(=NCC3CCCO3)NC2=O)cc1 (centres undefined)	2	2	2	17*	1	-1	-3
CCOC(=O)C1=C(O)c2ccccc2C(=O)/C1=C\c1ccc(CC)cc1	3	.	-42	.	.	6	.
O=C(N/N=C/c1c(O)ccc2ccccc12)c1cccnc1	5	-6	-11	27*	7	10	-4
CCOc1cc(/C=C2/SC(=S)N(Cc3ccccc3)C2=O)ccc1O	-40	-3	-70	-67	-76	-178	.
COc1ccccc1C(=O)CSc1n[nH]c(N)n1	0	4	3	-1	7	-3	.
SMILES	Fam108B inh	PRMT1 inh	PAD4 FP inh	SIAE primary	TCR CD3 inh	PME-1 inh	SIAE confirm
CCOc1cc(CNc2ccccc2)cc(Br)c1OCc1ccccc1F	-3	0	4	2	-10	5	.
NC(=O)c1ncn([C@@H]2O[C@H](C(=O)N[C@H](Cc3c[nH]c4ccccc34)C(=O)N3CCN(C(=O)N4CCCCC4)CC3)[C@@H](O)[C@H]2O)n1	.	-1	.	17*	3	.	8
O=C(N/N=C/c1cc(Br)c(O)c(Br)c1)c1cc2c(ccc3ccccc32)o1	.	11	.	57*	15	.	26*
COc1ccc(CC(=O)c2ccc(OC)c(OC)c2)cc1	2	-2	0	17*	0	-7	3
O=C(NNC(=S)Nc1ccc(Cl)cc1Cl)c1cccnc1	.	-2	-6	20*	-3	-2	2
Cc1c(C(=O)N/N=C/c2ccc(-c3ccccc3[N+](=O)[O-])o2)sc(N)c1C#N	10	16	-16	26*	4	12	6
Cc1ccc(-c2nc(C=Nc3ccc(O)cc3)c(O)o2)cc1	.	-1	.	9	5	.	.
Cc1cccc(CN2CCN(CCCc3ccccc3)CC2)c1	3	.	-2	.	.	2	.
COc1cc(CNc2ncnc3c2[nH]c2ccc(C)cc23)cc(OC)c1	6	-1	-6	37*	-11	10	13
O=C(COC(=O)C1COc2ccccc2O1)NC(=O)NC1CCCCC1 (centres undefined)	0	2	0	47*	-6	-3	-3
COc1cccc(C=NN2CCCCCC2)c1OC	.	0	.	21*	1	.	2
CCOC(=O)CC[C@H]1CC[C@]2(CCCN(C(=O)C(C)(C)C)C2)O1	.	-2	.	2	.	.	.
CCOc1ccc(OCCOC(=O)CN(C)S(=O)(=O)c2ccc(NC(C)=O)cc2)cc1	1	-4	0	20*	1	5	-5
Cc1nc2ccccc2c(=O)n1/N=C/c1ccc2ccccc2c1O	3	.	-7	.	.	-2	.
COc1cc(-c2ccc(Nc3ccccc3C(=O)O)c(OC)c2)ccc1Nc1ccccc1C(=O)O	.	8	.	30*	10	.	22*
CCOc1ccc(S(=O)(=O)n2cnc(C)c2)cc1	-3	-6	-1	17*	-1	-13	5
CC(=O)Nc1ccc(OCc2cn(CC(=O)c3ccc(O)cc3)nn2)cc1	.	4	.	21*	4	.	16
Nc1[nH]c2cc(Cl)ccc2c1C(=O)NCCc1ccc(Cl)cc1	.	2	.	19*	.	.	19*
CCCCOCCCNC(=O)C[C@H]1C[C@@]2(C(=O)OC)C(=C[C@H](COCc3ccccc3)O[C@@H]2C)N(Cc2ccco2)C1=O	.	-1	.	6	.	.	.
CC(C)c1ccc(NC(=S)Nc2cccc3ccccc23)cc1	-3	0	-2	18*	1	-7	5
COc1ccc(-n2c(Cc3cccn3C)nnc2SCC(=O)N2CCCC2)cc1	1	1	0	18*	-12	-2	1
